In PubChem BioAssay (NCATS):
Inconclusive results are not listed. Values without a mark were called inactive. Calls of active or inactive are those of the source. Calls come from the whole dose curve; as a rule, active = well fitted cell-killing curve with a large enough effect; inconclusive = small, poorly fitted or top-dose-only effect, or effect the other way; inactive = no such curve, though single readings can be large or run the other way.

test: Viability qHTS for spleen associated tyrosine kinase inhibitor (SYKi) drug resistant MV4-11 cells (AID 1963824); settings: SYKi-resistant MV4-11 viability, CellTiter-Glo, 72 h; series mostly up to 45 µM; viability, % of control: at the top concentration; note: nearly all actives have a fitted effect of over 35% in size
In short: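 SYK inhibitor-resistant MV4-11 AML cells, 500 per well, added to predispensed compounds and incubated 72 hr at 37 C, 5% CO2. Viability measured by CellTiter-Glo luminescence after 10 min at room temperature.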
Potency is the fitted concentration of half-maximal effect.

With `COC(=O)C1=CO[C@@H](O[C@@H]2O[C@H](CO)[C@@H](O)[C@H](O)[C@H]2O)/C(=C\CO)[C@@H]1CC(=O)OCCc1ccc(O)cc1` as the molecule, how does the “viability, % of control” value read?
Its value is 102% [at 17.3 µM].

Which Potency does the source give for `CN1CCC(NC(=O)c2cc(-c3c(O)cc(O)cc3Oc3ccc([N+](=O)[O-])cc3)on2)CC1` here?
The Potency was 0.103 µM (active).

Which Potency does the source give for `CN1CCC(c2cn(C)c3ccc(OS(=O)(=O)c4c(F)cccc4F)cc23)CC1` here?
Its Potency is 14.6 µM (active).

With `Cc1ccc(F)cc1S(=O)(=O)N[C@@H]1CCN(Cc2ccc(OC(C)C)cc2)C1` as the molecule, how does the Potency read?
Its Potency is 18.4 µM (active).

Which Potency does the source give for `C[C@H](C(=O)NC1CCCC1)N(C(=O)Cn1nnc(-c2ccc3c(c2)OCO3)n1)C1CCCCC1` here?
The Potency was 2.91 µM (active).

For `C[C@H](NC(c1cccc(C[P+](=O)O)c1)[C@H](C)O)c1ccc(Cl)c(Cl)c1` (stereo partly specified), which “viability, % of control” value is on record?
Its value is 99.1%.

Which Potency does the source give for `CC(=O)C1=C(O)C2c3c[nH]c4cccc(c34)CC2C(C)(C)N(C)C1=O` (stereo unspecified) here?
The Potency was 23.1 µM (active).

With `CN1CCN(C(=O)c2cc3cc(Cl)ccc3[nH]2)CC1` as the molecule, how does the Potency read?
Its Potency is 8.2 µM (active).

With `Cc1c(C(=O)NCCCO)cnn1-c1nc(-c2cccc(C(F)(F)F)c2)cs1` as the molecule, how does the Potency read?
The Potency was 14.6 µM (active).

Which “viability, % of control” value does the source give for `CCC[C@@H]1C[C@@H](C(=O)N[C@@H]([C@H]2O[C@H](SC)[C@H](O)[C@@H](O)[C@@H]2O)[C@@H](C)O)N(C)C1` here?
The value was 108%.

With `CC(C)(C)c1ccc(-c2nc3ccccc3[nH]2)cc1` as the molecule, how does the Potency read?
Its Potency is 3.99 µM (active).
